Compound activity: PubChem, National Center for Advancing Translational Sciences (NCATS)
A selection: hits, their analogues and other compounds. The true share with any hit is near 12%.
BAZ2B block = BAZ2B (human) inhibition. AlphaScreen BAZ2B-H3K14Ac peptide displacement. Potency, µM (top dose mostly 114 µM), without a hit: at the highest dose activity change, negative = inhibition, usual class: inhibitors. 360,000 tested, 4.4% active. AID 504333; also: % is scaled to controls: 0 for no effect and ±100 for the full control effect; nearly all actives have a fitted effect of over 60% in size
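Complex of BAZ2B and biotin-H3K14Ac (50 nM apiece) forms over 30 min at RT, then faces library compounds up to 110 uM for another 30 min; AlphaScreen beads added, 20 min dark incubation, luminescence read.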
Sfp PPTase inh = Sfp phosphopantetheinyl transferase inhibition | Biochemical Sfp PPTase activity, qHTS | Potency, µM, without a hit: largest response in the series, negative = inhibition, usual class: inhibitors | Q9F4F7 | 310,000 tested, 3.5% active;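 also: the enzyme is Sfp with the accession as filed and its product quenches rhodamine fluorescence; 0% = enzyme reaction without inhibitor and -100% = no enzyme wells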
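Step 1, compound plus 15 nM Sfp-PPTase, 15 min, room temperature. Step 2, add rhodamine-CoA (5 uM) and BHQ-2-YbbR (12.5 uM). Step 3, read 525/598 nm fluorescence at 0 and 30 min.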
G9a block = G9a (human) methyltransferase inhibition; G9a H3K9 monomethylation, AlphaScreen, 2 h; Potency, µM (series often up to 102 µM), without a hit: at the top dose activity, negative = inhibition, usual class: inhibitors; 350,000 tested, 8.8% active; also: % is scaled to controls: 0 for no effect and ±100 for the full control effect; nearly all actives have a fitted effect of over 75% in size
Target sequence (Q96KQ7 913-1193 limits assumed): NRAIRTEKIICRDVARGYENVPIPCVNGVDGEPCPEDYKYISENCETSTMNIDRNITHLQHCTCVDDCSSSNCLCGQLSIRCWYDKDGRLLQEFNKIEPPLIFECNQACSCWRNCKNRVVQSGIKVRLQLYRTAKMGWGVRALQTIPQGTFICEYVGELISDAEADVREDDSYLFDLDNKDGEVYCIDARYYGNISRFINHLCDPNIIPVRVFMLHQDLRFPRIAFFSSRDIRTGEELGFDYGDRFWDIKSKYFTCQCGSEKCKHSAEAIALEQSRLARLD
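Signal arises when biotinylated H3K9 peptide, once monomethylated, bridges streptavidin donor and antibody-captured acceptor beads. Enzyme at 20 nM was preincubated 15 min with test compounds; peptide 500 nM and SAM 20 uM then reacted for 2 h.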
L3MBTL1 block = L3MBTL1 (human) inhibition | Potency, µM (series often up to 57.1 µM), for inactives: top-dose activity, negative = inhibition, hits mostly inhibitors | 230,000 tested, 0.66% active | AID 485360 | Q9Y468 | AlphaScreen L3MBTL1–H3K9me1 peptide binding; also: % is scaled to controls: 0 for no effect and ±100 for the full control effect; nearly all actives have a fitted effect of over 60% in size
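Displacement of a biotinylated histone H3(1-15) peptide monomethylated at Lys9 (75 nM) from L3MBTL1 (50 nM) was measured by AlphaScreen after a 30 min room-temperature compound incubation; cefsulodin titration served as intraplate control.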
JMJD2A Tudor inh = JMJD2A Tudor domain (human) inhibition | O75164 | AlphaScreen JMJD2A-Tudor / H3K4me3 peptide binding | Potency, µM (titrated, usually from 114 µM), for the others: top-dose activity change, negative = inhibition, hits mostly inhibitors | 390,000 tested, 4.4% active; also: % is scaled to controls: 0 for no effect and ±100 for the full control effect; nearly all actives have a fitted effect of over 50% in size
HP1b chromo inh = blocks HP1-beta chromodomain binding to methylated histone tails. P83916. AlphaScreen HP1-beta / biotin-H3K9me3 peptide binding. Potency, µM (titrated, usually from 114 µM), without a hit: at the highest dose activity change, negative = inhibition, actives largely listed as inhibitors. 390,000 tested, 0.56% active. AID 540317; also: nearly all actives have a fitted effect of over 70% in size
Target sequence (P83916 whole entry, looked up): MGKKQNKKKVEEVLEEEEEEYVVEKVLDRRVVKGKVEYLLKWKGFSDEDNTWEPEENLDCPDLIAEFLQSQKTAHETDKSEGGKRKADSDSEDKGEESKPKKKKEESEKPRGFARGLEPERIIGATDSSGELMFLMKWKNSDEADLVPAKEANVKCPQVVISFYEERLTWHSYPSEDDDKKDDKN
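HP1-beta protein (50 nM final) preincubated 30 min at room temperature with biotinylated H3(1-18)K9me3 peptide (50 nM) in PBS pH 7.4, 0.01% Tween-20, then compound added for 30 min. AlphaScreen streptavidin donor/nickel chelate acceptor beads (10 ug/mL final), 30 min dark, luminescence read.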
The depositor's hits bear a star; [ ] = another dose, or the depositor's remark. Calls follow the shape of the dose curve; as a rule, active = well fitted curve in the direction sought with a large enough effect; inconclusive = small, poorly fitted or top-dose-only effect, or another doubt; inactive = no such curve, though single readings can be large; an effect the other way counts as inactive or inconclusive. Potency is read from the fitted curve at half-maximal effect.

Screening CCNC(=O)CC1C(=O)N(c2ccc(C)cc2)C(=O)N1Cc1ccc(C)cc1 (stereo not given) returned BAZ2B block -4.2%, G9a block -6.2%[59 µM], JMJD2A Tudor inh -7.0% and HP1b chromo inh 6.4%.
`C/C(=N\NC(N)=S)C1=CCC2C3CC[C@H]4CC(O)CC[C@]4(C)C3CC[C@]12C` (stereo not given in full) gave BAZ2B block -1.3%, Sfp PPTase inh 39.8µM*, G9a block 8.91µM*, JMJD2A Tudor inh -18.5% and HP1b chromo inh inconclusive.
CC[n+]1ccc2cc(OC)c(OC)cc2c1Cc1ccc(OC)c(OC)c1 was read as BAZ2B block 79.4µM*, Sfp PPTase inh inconclusive, G9a block 22.4µM*, L3MBTL1 block 14.0%, JMJD2A Tudor inh 25.1µM* and HP1b chromo inh 39.8µM*.
For COc1ccc(-c2[nH]c(-c3cccc(OC)c3)nc2SCC(=O)Nc2ccc3c(c2)OCO3)cc1 the results were BAZ2B block inconclusive, G9a block 10µM*, JMJD2A Tudor inh inconclusive and HP1b chromo inh inconclusive.
`CCn1c(CSc2nc3ccccc3s2)nnc1SCC(=O)c1ccc2c(c1)OCCO2` gave BAZ2B block 3.1%, Sfp PPTase inh -5.8%, G9a block inconclusive, L3MBTL1 block -3.8%, JMJD2A Tudor inh 79.4µM* and HP1b chromo inh 28.7%.
`CC1(C(=O)O)NCCc2cc(O)c(O)cc21` (stereo not given) gave Sfp PPTase inh 56.2µM* and G9a block 17.8µM*.
For CC1CCC2C(=O)N3C(CCC(C)C3c3ccccc3Br)C(=O)N2C1c1ccc(C#CCN(C)C)cc1 (stereo not given) the results were Sfp PPTase inh 18.0%.
`Cc1ccc(NC(=S)N/N=C/c2c(C)[nH]c3ccccc23)cc1` gave BAZ2B block 44.7µM*, Sfp PPTase inh 18.9%, G9a block 50.1µM*, L3MBTL1 block -4.8%, JMJD2A Tudor inh 44.7µM* and HP1b chromo inh inconclusive.
`COCCn1c(=O)c(-c2ccc(F)c(F)c2)nc2cncnc21` gave Sfp PPTase inh -5.9% and G9a block -2.3%[12.7 µM].
`CCC1=C[C@@H]2CN(C1)Cc1c([nH]c3ccccc13)[C@@](C(=O)OC)(c1cc3c(cc1OC)N(C)[C@@H]1[C@@](O)(C(=O)OC)[C@H](OC(C)=O)[C@]4(CC)C=CCN5CC[C@]31[C@@H]54)C2` gave Sfp PPTase inh 70.8µM* and G9a block inconclusive.
Screening COc1ccc(S(=O)(=O)N2CCOCC2)cc1NC(=O)CCNC(=O)c1ccc([N+](=O)[O-])cc1 returned BAZ2B block 8.5%, G9a block 3.55µM*, L3MBTL1 block 7.6%, JMJD2A Tudor inh -14.8% and HP1b chromo inh 23.3%.
Screening CC(OC(=O)Cc1ccccc1[N+](=O)[O-])C(=O)NC(=O)NC1CCCCC1 (stereo not given) returned BAZ2B block -13.3%, G9a block -28.1%, L3MBTL1 block -7.1%, JMJD2A Tudor inh -11.0% and HP1b chromo inh 7.5%.
`COc1ccc(-c2csc3ncnc(N4CCN(c5ccccc5[N+](=O)[O-])CC4)c23)cc1` gave BAZ2B block inconclusive, Sfp PPTase inh 6.0%, G9a block 14.1µM*, JMJD2A Tudor inh inconclusive and HP1b chromo inh inconclusive.
For COc1ccc(Cl)cc1NC(=O)NCCN1CCCCC1 the results were BAZ2B block -14.5%, Sfp PPTase inh 22.0%, G9a block inconclusive, L3MBTL1 block 4.2%, JMJD2A Tudor inh -7.5% and HP1b chromo inh 33.7%.
COc1ccc(NC(=O)CN(C)CC(=O)NC2CCCCC2C)cc1 (stereo not given) was read as BAZ2B block 9.7%, G9a block 28.2µM*, L3MBTL1 block 3.3%, JMJD2A Tudor inh -4.5% and HP1b chromo inh 40.7%.
Screening O=[N+]([O-])c1cc2c(cc1/C=N/n1c(-c3ccccc3)n[nH]c1=S)OCO2 returned BAZ2B block inconclusive, Sfp PPTase inh 39.8µM*, G9a block 1.41µM*, L3MBTL1 block -25.6%, JMJD2A Tudor inh 3.98µM* and HP1b chromo inh inconclusive.
`O=C(Nc1ccc(F)cc1)c1ncn(-c2ccccc2)n1` gave BAZ2B block 2.5%, G9a block -2.4%[59 µM], JMJD2A Tudor inh 4.1% and HP1b chromo inh 28.2%.
For Cc1ccc(Cl)cc1NC(=O)C1CCN(c2nnc(C)c3c(C)n(-c4ccccc4)nc23)CC1 the results were BAZ2B block -13.1%, G9a block -30.8%[59 µM], JMJD2A Tudor inh -11.7% and HP1b chromo inh 33.0%.
O=C1N[C@@H](Cc2cnc[nH]2)C(=O)N2CCC[C@@H]12 was read as BAZ2B block inconclusive, Sfp PPTase inh -8.1%, G9a block 20µM*, L3MBTL1 block 9.9%, JMJD2A Tudor inh -8.6% and HP1b chromo inh 12.5%.
Screening O=C(CSc1nnc(Nc2ccccc2F)s1)c1cc2ccccc2o1 returned BAZ2B block -11.4%, Sfp PPTase inh -16.9%, G9a block 7.94µM*, L3MBTL1 block -9.4%, JMJD2A Tudor inh -31.7% and HP1b chromo inh inconclusive.
For CN(C)C(=O)c1ccc(-c2ccc3ncnc(NCCN4CCOCC4)c3c2)cc1 the results were Sfp PPTase inh 15.0% and G9a block -33.8%[0.501 µM].
C/C(=N\Nc1cccc2cccnc12)c1ccc[nH]1 was read as BAZ2B block inconclusive, Sfp PPTase inh -14.5%, G9a block -30.9%, L3MBTL1 block -16.2%, JMJD2A Tudor inh inconclusive and HP1b chromo inh -27.0%.
For O=C(CCc1ccccc1)NNC(=O)c1ccccc1C(=O)O the results were BAZ2B block 0.5%, Sfp PPTase inh 2.0%, G9a block 10µM*, L3MBTL1 block 2.4%, JMJD2A Tudor inh -7.9% and HP1b chromo inh 37.3%.
Screening Cc1ccc(NC(=O)Cn2c(=O)n(CCC(C)C)c(=O)c3cccnc32)cc1C returned BAZ2B block 0.5%, G9a block -14.3%[59 µM], JMJD2A Tudor inh -8.0% and HP1b chromo inh 22.5%.
Screening O=C(N/N=C/c1cc(Br)cc(Cl)c1O)c1ccc2c(c1)OCO2 returned JMJD2A Tudor inh inconclusive and HP1b chromo inh 36.4%.
For O=C1NC(=S)N/C1=C/c1ccc(-c2c(Br)cc([N+](=O)[O-])cc2Br)o1 the results were BAZ2B block inconclusive, Sfp PPTase inh -21.8%, G9a block 11.2µM* and L3MBTL1 block inconclusive.
